# Where “and” joins values, the source holds several entries; their conditions need not be identical. Equal values may be shown once. The panel holds about 83,000 compounds, 20% with a hit somewhere; the sample as a whole holds those more often.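 96-well plates, one dose, 48 hours. Percent growth reported; active if below 10.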 Calls of active or inactive are those of the source.
# Assays:
# Assay in all cases: NCI-60 one-dose screen, 48 h (100 = growth as untreated, 0 = no growth, -100 = all killed)
# Details in all cases: 10 µM unless noted
# [1] = test system: SN12C renal
# [2] = test system: UO-31 renal
# [3] = test system: TK-10 renal
# [4] = test system: ACHN renal
# [5] = test system: CAKI-1 renal
# [6] = test system: A498 renal
# [7] = test system: CCRF-CEM leukemia
# [8] = test system: MOLT-4 leukemia
# [9] = test system: EKVX NSCLC
Compound,growth [1],growth [2],growth [3],growth [4],growth [5],growth [6],growth [7],growth [8],growth [9]
CN1CCc2c(c3ccccc3c3ccccc23)C1,42.7% (inactive),42.2% (inactive),60.9% (inactive),25.7% (inactive),56.1% (inactive),62.9% (inactive),-38.4% (active),6.11% (active),
CC(C)(C)[Si](C)(C)OC1[C@@H](COC(=O)NC(=O)CCl)O[C@@H](n2cnc3c(N)ncnc32)[C@H]1O[Si](C)(C)C(C)(C)C (stereo partly drawn),-47.5% (active),20% (inactive),,61.4% (inactive),19.3% (inactive),105% (inactive),-48.6% (active),-54.7% (active),
O=c1[nH]c(-c2ccncc2)nc2sc3c(c12)CCCCCC3,77.9% (inactive),70.5% (inactive),,49.9% (inactive),67.8% (inactive),70.1% (inactive),98.1% (inactive),92.1% (inactive),
Cc1cc(=O)[nH]n1-c1cc(Cl)ccc1N,110% (inactive),89.3% (inactive),98.1% (inactive),,,120% (inactive),,112% (inactive),117% (inactive)
Nc1cc2[nH]c(=O)c3ccccc3c2cc1Br,72.8% (inactive),41.2% (inactive),45.2% (inactive),,54.3% (inactive),37.7% (inactive),81.2% (inactive),87.3% (inactive),44.7% (inactive)
Cc1ccc(S(=O)(=O)N2CCc3ccc(O)c4c3C2CCc2ccccc2-4)cc1 (stereo not drawn),100% (inactive),67.6% (inactive),111% (inactive),93.4% (inactive),88.3% (inactive),111% (inactive),,77.5% (inactive),
CC(=O)Nc1ccc(Sc2ccc([N+](=O)[O-])o2)cc1,54.2% (inactive),,64.9% (inactive),-28.1% (active),,120% (inactive),,33.2% (inactive),76.4% (inactive)
CC(C)OC1=C(Cl)C(=O)c2ccccc2C1=O,90.5% (inactive),76.7% (inactive),110% (inactive),98.5% (inactive),106% (inactive),112% (inactive),,39.8% (inactive),103% (inactive)
Oc1cccc(Nc2nc(-c3ccccn3)cs2)c1,97.8% (inactive),73.1% (inactive),111% (inactive),102% (inactive),111% (inactive),,,85.2% (inactive),
O=c1nc(NO)[nH]c(=O)n1Cc1ccc(F)cc1,107% (inactive),84.2% (inactive),,101% (inactive),111% (inactive),128% (inactive),105% (inactive),103% (inactive),
Nc1ccccc1-c1n[nH]c(=O)[nH]c1=O,97.7% (inactive),86.8% (inactive),,104% (inactive),87.5% (inactive),107% (inactive),,106% (inactive),
CC(=O)c1cc(C)c(OC(=O)c2ccccc2)c(C)c1,102% (inactive),84.3% (inactive),,103% (inactive),79.3% (inactive),105% (inactive),85.4% (inactive),93.3% (inactive),96.5% (inactive)
O=C1C(OCCOc2ccccc2)=C(OCCOc2ccccc2)C(=O)c2ccccc21,51.8% (inactive),46.9% (inactive),116% (inactive),73.5% (inactive),,94.7% (inactive),,82.9% (inactive),103% (inactive)
CC(C)(C)[Si](C)(C)OC1[C@@H](O[Si](C)(C)C(C)(C)C)[C@@H](CNC(=O)NC(=O)C(F)(F)F)O[C@H]1n1cnc2c(NC(=O)Nc3ccccc3)ncnc21 (stereo partly drawn),81.1% (inactive),-24.2% (active),,76.2% (inactive),16.6% (inactive),96.9% (inactive),,-41.7% (active),
CNc1ccc(Br)cc1-c1n[nH]c(=O)[nH]c1=O,108% (inactive),71.3% (inactive),,94.6% (inactive),76% (inactive),89.7% (inactive),102% (inactive),99.5% (inactive),
COC(=O)/C=C1/CCC2C3CCC4=CC(=O)C(Br)CC4(C)C3C(=O)CC12C (stereo not drawn),82.9% (inactive),81.1% (inactive),,72.5% (inactive),73.9% (inactive),117% (inactive),5.9% (active),52.3% (inactive),98% (inactive)
COc1ccccc1-n1c(SCc2cc(OC)c(OC)c(OC)c2)nc2ccc(Cl)cc2c1=O,70.3% (inactive),42.6% (inactive),,44.2% (inactive),42.6% (inactive),5.01% (active),2.88% (active),15.4% (inactive),
CCN1CCN(C(=S)SCC(=O)Nc2nc3ccc(OC)cc3s2)CC1,97.6% (inactive),79% (inactive),111% (inactive),110% (inactive),,105% (inactive),,97.2% (inactive),
CC[Si](CC)(CC)OC1[C@@H](O[Si](CC)(CC)CC)[C@@H](CNC(=O)NC)O[C@H]1n1cnc2c(NC(=O)Nc3ccccc3)ncnc21 (stereo partly drawn),93.6% (inactive),40.1% (inactive),,88.4% (inactive),69% (inactive),38.6% (inactive),38.5% (inactive),-10.9% (active),
O=C1N/C(=C\c2ccccc2)c2ncccc21,100% (inactive),69% (inactive),121% (inactive),103% (inactive),93.6% (inactive),123% (inactive),,80.7% (inactive),93.1% (inactive)
O=C1NC(=O)C2(CCCC2C(=O)O)N1 (stereo not drawn),99.6% (inactive),96.5% (inactive),106% (inactive),99.5% (inactive),102% (inactive),115% (inactive),91.8% (inactive),101% (inactive),
Cc1ccc2nc(NC(=O)CSC(=S)N3CCN(Cc4ccccc4)CC3)sc2c1,-1% (active),-43.4% (active),-36.4% (active),-2.52% (active),,-3.21% (active),,6.71% (active),72.5% (inactive)

Compound,growth [1],growth [2],growth [3],growth [4],growth [5],growth [6],growth [7],growth [8],growth [9]
Oc1ccccc1/C=N/Nc1nc2ccccc2s1,48.8% (inactive),,95.1% (inactive),43.1% (inactive),7.12% (active),78.3% (inactive),,41.2% (inactive),61.9% (inactive)
CC(C)(C)[Si](C)(C)OC1[C@@H](COC(N)=O)O[C@@H](n2cnc3c(N)ncnc32)[C@H]1O[Si](C)(C)C(C)(C)C (stereo partly drawn),102% (inactive),51.9% (inactive),,89.1% (inactive),91.9% (inactive),106% (inactive),50.3% (inactive),-40.1% (active),
CC(=O)O[C@@H]1C[C@@]2(C)[C@@H]3CC=C4[C@@H](C[C@H](O)C(=O)C4(C)C)[C@]3(C)C(=O)C[C@]2(C)[C@H]1[C@@](C)(O)C(=O)/C=C/C(C)(C)OC(C)=O,,,-62% [100 µM] (active) and -91% [100 µM] (active),,,,,,
CCCCCCCCCc1cc(=O)c2c(O)cc(O)cc2o1,,,-87.9% [100 µM] (active) and -100% [100 µM] (active),,,,,,
COc1cc(CC2c3cc(OC)c(OC)cc3CCN2C)c(Oc2cc3c(cc2OC)-c2c(O)c(OC)cc4c2C(C3)N(C)CC4)cc1OC (stereo not drawn),,,-10.6% [100 µM] (active) and -93% [100 µM] (active),,,,,,
O=c1nc(NO)[nH]c(=O)n1Cc1ccccc1,113% (inactive),90.3% (inactive),,101% (inactive),,100% (inactive),108% (inactive),109% (inactive),
Cc1ccc(NC(=S)C#N)c(C)c1,,,93.1% [100 µM] (inactive) and 43.3% [100 µM] (inactive),,,,,,
Cc1ccc(C(=O)O[C@H](C(=O)O)[C@H](OC(=O)c2ccc(C)cc2)C(=O)O)cc1,,85.1% (inactive),,,,,,,
CC1=CCC2C3(C)CCC2(C(C)C)C1C3 (stereo not drawn) (tested in a mixture with another compound),,,17.7% [100 µM] (inactive) and -89.5% [100 µM] (active),,,,,,
CC(C)(C)[Si](C)(C)OC1[C@@H](CNC(=O)NC(=O)CCl)O[C@@H](n2cnc3c(N)ncnc32)[C@H]1O[Si](C)(C)C(C)(C)C (stereo partly drawn),-81.9% (active),-96.8% (active),,-95.8% (active),,-12.9% (active),-46.5% (active),-53.5% (active),
COc1cc(Nc2ccc3c(c2)CCC3)nc(OC)n1,,,53.3% [100 µM] (inactive) and -39.4% [100 µM] (active),,,,,,
COC(=O)c1ccc(CCc2cc(O)c(Br)cc2O)cc1,,,-97.6% [100 µM] (active) and -100% [100 µM] (active),,,,,,
CN1CCN(c2nc(-c3ccncc3)nc3sc4c(c23)CCCCCC4)CC1,67.8% (inactive),33.7% (inactive),,,46.7% (inactive),31.7% (inactive),79.5% (inactive),50.9% (inactive),
COc1ccc(-n2c(SCc3cc(OC)c(OC)c(OC)c3)nc3ccc(C)cc3c2=O)c(OC)c1,45.2% (inactive),,,44.9% (inactive),,-16.4% (active),0% (active),11.3% (inactive),
CC(=O)OCC1=C(C)C[C@H]([C@@H](COC(C)=O)C2CCC3C4C[C@H]5O[C@]56CC=CC(=O)[C@]6(C)C4CC[C@@]32C)OC1=O (stereo partly drawn),,,-97.1% [50 µM] (active) and -100% [50 µM] (active),,,,,,
CC12NC(=C(C#N)C#N)C(C#N)=C3NC(N)=C(C#N)C(=C31)Oc1ccccc12 (stereo not drawn),,,22.5% [100 µM] (inactive) and -82.1% [100 µM] (active),,,,,,
NC(=O)c1[nH]cnc1/N=N/SCC(N)C(=O)O (stereo not drawn),,,9.64% [100 µM] (active) and 8.09% [100 µM] (active),,,,,,
CC(C)(C)c1cc(C2COC(=O)COCC(=O)OCCOCCOCCO2)cc(C(C)(C)C)c1O (stereo not drawn),,,-74.5% [100 µM] (active) and -100% [100 µM] (active),,,,,,
O=C1C=C(Nc2ccc(S(=O)(=O)Nc3nccs3)cc2)c2ccccc2C1=O,,,171% [100 µM] (inactive) and -86% [100 µM] (active),,,,,,
CCOC(=O)C1(C#N)C(=O)c2cc[n+](CC[n+]3ccc4c(c3)C(=O)C(C#N)(C(=O)OCC)C4=O)cc2C1=O (stereo not drawn),,,141% [100 µM] (inactive) and 101% [100 µM] (inactive),,,,,,
Cc1ccc(/C=N/Nc2cc(C)c3ccccc3n2)s1,,,-63.7% [100 µM] (active) and -75.8% [100 µM] (active),,,,,,
N#Cc1ccc(C(F)(F)F)nc1N1CCC(C(=O)Nc2ccc(Cl)cc2)CC1,80.3% (inactive),74% (inactive),,,73.1% (inactive),64.2% (inactive),82.5% (inactive),41% (inactive),

# — PubChem BioAssay (NCI)
